# Source: PubChem BioAssay (National Center for Advancing Translational Sciences (NCATS))
# FLuc counter: qHTS profiling assay for firefly luciferase inhibitor/activator using purifed enzyme and Km concentrations of substrates (counterscreen for miR-21 project); hit rate 6.9% among 360,000; Luciferin 4-monooxygenase (Photinus pyralis), P08659; Potency, µM (series often up to 57.5 µM), inactives show at the top dose activity change, negative = inhibition, actives largely listed as inhibitors; purified FLuc, Km substrates, luminescence inhibition; AID 588342, 2011;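 also: plate controls were vehicle for no effect and reference inhibitor for full effect; nearly all actives have a fitted effect of over 55% in size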
# Target sequence (P08659 whole entry, looked up): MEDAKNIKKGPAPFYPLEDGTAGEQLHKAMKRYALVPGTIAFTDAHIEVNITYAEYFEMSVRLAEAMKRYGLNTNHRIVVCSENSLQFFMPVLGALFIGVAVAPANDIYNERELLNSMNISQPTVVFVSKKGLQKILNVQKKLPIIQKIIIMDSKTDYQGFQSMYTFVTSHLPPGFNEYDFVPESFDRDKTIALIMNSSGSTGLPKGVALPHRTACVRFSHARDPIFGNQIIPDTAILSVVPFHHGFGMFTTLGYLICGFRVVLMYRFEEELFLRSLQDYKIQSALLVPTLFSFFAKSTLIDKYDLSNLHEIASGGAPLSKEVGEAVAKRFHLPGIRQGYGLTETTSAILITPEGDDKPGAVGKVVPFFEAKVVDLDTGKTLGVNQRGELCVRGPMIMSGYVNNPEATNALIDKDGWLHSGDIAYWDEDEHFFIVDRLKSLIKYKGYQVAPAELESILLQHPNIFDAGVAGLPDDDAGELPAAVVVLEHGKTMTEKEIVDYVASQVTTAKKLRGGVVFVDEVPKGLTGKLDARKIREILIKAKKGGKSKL
#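 Purified P. pyralis luciferase, 10 nM final, with Km-level 10 uM D-luciferin and 10 uM ATP in 50 mM Tris acetate pH 7.5, 10 mM Mg acetate, 0.01% Tween-20, 0.05% BSA; 6-point qHTS titration about 60 µM downward; luminescence read.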
# ELG1 repair inh: qHTS screen for small molecules that inhibit ELG1-dependent DNA repair in human embryonic kidney (HEK293T) cells expressing luciferase-tagged ELG1 | HEK293T ELG1-luciferase reporter, luminescence, 16 h; DNA damage induced by 5-fluorouridine | Potency, µM (doses to about 46.1 µM), for the others: at the highest dose activity change, negative = inhibition, usual class: inhibitors | hit rate 2.3% among 330,000 | AID 504467, 2011; also: % is scaled to controls: 0 for no effect and ±100 for the full control effect; nearly all actives have a fitted effect of over 55% in size
#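 Luminescence from the luciferase reporter, measured 30 min after ONE-Glo reagent at room temperature, was the read-out. Beforehand, 2,000 cells per well were exposed for 16 hr at 37 °C to 5-fluorouridine together with compound or vehicle.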
# NPC1 prom act: qHTS Assay for NPC1 Promoter Activators | Potency, µM (series often up to 9.22 µM), for the others: at the highest dose activation, hits mostly activators | hit rate 2.4% among 320,000 | Huh7 NPC1 promoter luciferase reporter, 24 h | AID 485313, 2010; also: % of control where 0% means no effect; nearly all actives have a fitted effect of over 60% in size
#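 Huh7 cells stably carrying NPC1 promoter–luciferase, plated in Opti-MEM with 10% FBS for 2 h, were exposed to compound in DMSO for 24 h at 37 °C; luciferase reagent was added for 10 min and luminescence read.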
# Rab9 prom act: qHTS Assay for Rab9 Promoter Activators; Potency, µM (titrated, usually from 9.22 µM), without a hit: at the top dose activation, negative = inhibition, hits mostly activators; hit rate 2.8% among 320,000; Huh7 Rab9 promoter-luciferase reporter, luminescence, 24 h; also: % of control where 0% means no effect; nearly all actives have a fitted effect of over 60% in size
#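 Using Huh7 cells stably transfected with Rab9 promoter–luciferase, compounds were incubated 24 h at 37 °C, 5% CO2; luciferase luminescence was read 10 min after reagent addition.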
# SMN2 splice up: qHTS Assay for Enhancers of SMN2 Splice Variant Expression; HEK293 SMN2-luciferase splicing reporter, luminescence, 30-36 h; Potency, µM (highest dose often 46.1 µM), without a hit: at the top dose activity change, positive = activation, actives largely listed as activators; hit rate 2.8% among 210,000; AID 1458, 2008; also: % of control where 0% means no effect; nearly all actives have a fitted effect of over 55% in size
#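 qHTS luciferase splicing reporter: luminescence rises when SMN2 exon 7 is included in transfected HEK293 cells. Compound exposure lasted 30-36 h at 37C, with 4.5 mM final sodium butyrate as control, followed by a ONE-Glo read.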
# ELG1 genotox: qHTS screen for small molecules that induce genotoxicity in human embryonic kidney (HEK293T) cells expressing luciferase-tagged ELG1; HEK293T ELG1-luciferase reporter, luminescence, 16 h; hit rate 1.3% among 330,000; Potency, µM (doses to about 46 µM), for the others: at the top dose activity change, positive = activation, usual class: activators; also: % of control where 0% means no effect; nearly all actives have a fitted effect of over 60% in size
#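 ELG1-luciferase HEK293T cells, 2,000/well; compound pinned in; 16 hr, 37 °C, 5% CO2; ONE-Glo, 30 min RT; luminescence on CCD imager.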
# The depositor's hits bear a star; ? = inconclusive; · = no result shown; [ ] = dose if it differs, or a comment. Sampled rows, rich in hits. Any-hit rate of the full collection: about 9.2%. Calls follow the shape of the dose curve; as a rule, active = well fitted curve in the direction sought with a large enough effect; inconclusive = small, poorly fitted or top-dose-only effect, or another doubt; inactive = no such curve, though single readings can be large; an effect the other way counts as inactive or inconclusive. Potency is read from the fitted curve at half-maximal effect.
SMILES,FLuc counter,ELG1 repair inh,NPC1 prom act,Rab9 prom act,SMN2 splice up,ELG1 genotox
CCOc1ncccc1C(=O)OCC(=O)NC1CCCCC1,·,?,·,·,·,1%
COC(=O)Cc1ccc(NC(=O)c2ccc(C(C)(C)C)cc2)cc1,1.3µM*,9.2µM*,-29%,-19%,-87%,-23%
Cc1ccc(-n2c(C)cc(C(=O)Cn3nc(C(=O)O)c4ccccc4c3=O)c2C)cc1,5.4µM*,19%,0%,8%,·,4%
CCCCN(CC)CCCNC(=O)C1CCN(c2nc3ccc(CC)cc3s2)CC1,19µM*,·,·,·,-52%,·
C/C(=N\NC(=O)c1cccc(F)c1)c1cccc(NC(=O)c2ccc(F)cc2)c1,?,-14%,8%,3%,·,2%
COc1ccc(/C=N/n2c(N)nc(-c3ccccc3)c2-c2ccccc2)cc1,?,-5%,14%,13%,-49%,-4%
CCn1c(/C=C/c2c(C)[nH]c3ccccc23)nc2ccccc2c1=O,-3%,9%,-2%,9%,-6%[1.84 µM],7%
CCOc1ccccc1NC(=O)CN1C(=O)CC(c2ccc(C)c(C)c2)=Nc2ccccc21,27µM*,·,·,·,·,·
Cc1cc(SC(C)C(=O)Nc2ncc(Cl)cc2Cl)nc2ccccc12 (centres undefined),-11%,?,-2%,0%,3.5µM*,-5%
CN(C)c1ccc(/C=C2\C(=N)N3N=C(CC(=O)N4CCCCC4)SC3=NC2=O)cc1,13µM*,?,3%,3%,·,6%
Cc1nc2cc(C(=O)O)ccc2s1,17µM*,?,1.4µM*,2.8µM*,11µM*,?
O=C(N/N=C/c1ccco1)c1cc(-c2ccccc2)nc2ccccc12,21µM*,?,13%,0%,·,-4%
COc1ccc(NC(=O)C(Cc2ccccc2)n2cccc2)c(OC)c1 (centres undefined),-11%,?,0%,-2%,-22%,-12%
CC1(C)CC(=O)C(C=Nc2ccc(C(=O)c3ccccc3)cc2N=CC2=C(O)CC(C)(C)CC2=O)=C(O)C1,-8%,-5%,2%,2%,-5%,-9%
COc1ccc(C(=O)NC(=S)Nc2cccc(NC(=O)c3ccco3)c2)cc1[N+](=O)[O-],1%,?,3%,-2%,-4%,5%
Cc1cc(C(=O)N/N=C/c2ccc[nH]2)no1,-19%,?,2%,11%,15%,1%
CCOC(=O)c1sc(=NC(=O)c2ccco2)n(C)c1C,15µM*,?,-12%,?,14µM*,4%
CC(C)OCc1ccc(C(=O)N2CCN(CC(=O)N3CCCC3)CC2)cc1,·,7%,·,·,·,1%
COc1ccc2oc(C(=O)NC(C)(C)C)c(C)c2c1,15µM*,?,?,4µM*,13µM*,?
CC1CCN(C(=O)c2[nH]cnc2C(=O)Nc2ccccc2)CC1,·,-5%,·,·,·,1%
Cc1ccc(C(=O)NC(C(=O)OCc2cn3cc(Cl)ccc3n2)C(C)C)cc1 (centres undefined),-9%,-8%,3%,-2%,·,1%
CN(C)c1ccc(NC(=O)Nc2cccc(Cl)c2)cc1,1.3µM*,?,2.2µM*,1.8µM*,13µM*,?
COC(=O)c1sc2nc3c(cc2c1N)CCCC3,3µM*,?,1.4µM*,0.5µM*,10µM*,?
Cc1c(C(=O)NNC(=O)c2csc(N3CCOCC3)n2)oc2ccccc12,27µM*,12%,11%,1%,·,2%
COc1ccccc1NC(=O)CN1CCN(CC(=O)Nc2ccc(Cl)c(C(F)(F)F)c2)CC1,-4%,18µM*,-3%,-1%,-38%,-15%
SMILES,FLuc counter,ELG1 repair inh,NPC1 prom act,Rab9 prom act,SMN2 splice up,ELG1 genotox
Cc1ccccc1-n1c(C)cc(/C=C(\C#N)C(=O)NCC2CCCO2)c1C (centres undefined),0.95µM*,?,0%,?,-7%,10µM*
Cc1nc2ccc(S(=O)(=O)Nc3cccc(-c4nc5cccnc5s4)c3C)cc2s1,?,5%,-6%,-2%,-75%,-3%
COc1ccccc1NC(=O)Nc1ccc(C(=O)N2CCCCC2)cc1,3µM*,?,?,0.89µM*,·,13µM*
Cc1ccc(S(=O)(=O)N2CCCC2CNC(=O)c2ccc3c(c2)OCO3)cc1 (centres undefined),?,10%,0%,1%,·,-1%
O=C(CN1C(=O)NC2(CCCC2)C1=O)NNC(=O)c1ccc(Br)cc1,-4%,7%,-2%,-7%,·,-7%
Clc1ccccc1CN1CCN(/N=C/C=C/c2ccco2)CC1,24µM*,?,27%,?,·,7%
O=C(Nc1cnc2ccccc2c1)C1COc2ccccc2O1 (centres undefined),13µM*,?,25%,4µM*,-6%,?
O=C(CC1Nc2cccc3cccc(c23)NC1=O)Nc1ccc(F)cc1 (centres undefined),-2%,-20%,-9%,-2%,2%,-8%
COc1cccc(NC(=O)CN(C)C(=O)CN2C(=O)NC(C)(c3ccc4ccccc4c3)C2=O)c1 (centres undefined),-1%,15%,-2%,-4%,·,23%
Cc1ccc(Oc2ccc(C=O)cn2)cc1,-1%,14%,0%,-7%,-21%,-7%
O=C(CSc1ccc(Cl)cc1)N1CCOCC1,3%[2.3 µM],?,2%,25%,6%,10%
CN(C)c1ccc(-c2ccc3ncnc(NCc4ccccc4)c3c2)cc1,·,·,·,·,-5%,·
NC(=O)c1ccsc1NC(=O)COC(=O)/C=C/c1ccccc1[N+](=O)[O-],·,?,·,·,·,1%
COc1ccc(NC(=O)COC(=O)CO/N=C(\C)c2ccc3c(c2)OCO3)cc1S(N)(=O)=O,-19%,41%,-3%,4%,·,3%
CC(=O)c1ccccc1NCC(=O)Nc1ccc(C)cc1,?,12%,3%,21%,23%,13%
COc1cc(NC(=O)c2ccc(S(=O)(=O)N(C)c3ccccc3OC)cc2)cc(OC)c1,·,15µM*,·,·,·,-7%
O=c1c2cc3c(cc2nc2sc(Nc4ccc(F)cc4F)nn12)OCO3,?,·,·,·,4%,·
Cc1cc(C(=O)CSc2n[nH]c(N)n2)c(C)n1-c1ccc(F)cc1,19µM*,?,?,?,-12%,15%
Cc1ccc(OCC(=O)Nc2ccccc2C(=O)OCc2cc(=O)n3nc(C4CC4)sc3n2)cc1,3%,·,·,·,·,·
Cc1nc2ccc(S(=O)(=O)N(C)CC(=O)NCc3ccc(N(C)C)cc3)cc2s1,-15%,-4%,-1%,2%,·,-1%
O=[N+]([O-])c1cccc(-c2nc(-c3ccccn3)no2)c1,4.8µM*,?,0.71µM*,0.4µM*,·,?
O=C(CCc1nnc2ccc(N3CCCC3)nn12)Nc1ccc(F)cc1F,1%,12%,-5%,1%,·,1%
